# System: Lefty1
# Assay: Lefty1 binders on small-molecule microarrays, primary screen, biochemical, small-molecule microarray, 635/667 nm fluorescence (AID 1139)
# Conditions: small-molecule microarray binding, fluorescence 635/667; higher = more signal
row,SMILES,composite z-score
1,COc1cc(CO)ccc1OC(C)=O,0.636
2,COc1ccc(C#Cc2ccc3c(c2)[C@]2(C(=O)N3)[C@H](c3ccc(O)cc3)N3[C@H](c4ccccc4)[C@H](c4ccccc4)OC(=O)[C@H]3[C@@H]2C(=O)N2CCCCCCC2)cc1,1.61
3,CN1C=C(C(=O)OCCS(C)(=O)=O)C(C(=O)OCCS(C)(=O)=O)=CC(CCCO)=CC1C1CC1 (stereo unspecified),0.889
4,COCCOC(=O)N1C(=O)[C@@]2(c3cc(C#CCC(C(=O)OC)C(=O)OC)ccc31)[C@H](c1ccc(O)cc1)N1[C@H](c3ccccc3)[C@H](c3ccccc3)OC(=O)[C@H]1[C@@H]2C(N)=O,0.366
5,COc1ccc(NN2C(C(O)c3ccc(OC)c(OCc4ccccc4)c3)C=CC3C(=O)N(C4CCCCC4)C(=O)C32)cc1 (stereo unspecified),0.461
6,CC(C)N1CC=CC23O[C@@H]4C=CCOC(=O)[C@@H]4[C@H]2C(=O)N(CCO)[C@@H]3C1=O (stereo partly specified),0.103
7,O=C1c2ccccc2[C@@]2(Cc3ccccc3N(Cc3ccccc3)C2=O)[C@H](c2ccc(CO)cc2)N1C1CCCCC1,0.483
8,CO[C@H]1O[C@H](CO)[C@@H](OC(=O)Nc2ccc3c(c2)OCO3)[C@H](OC(=O)Nc2ccccc2)[C@H]1OC(=O)Nc1ccccc1,1.29
9,CC(C)C[C@@H]1NC(=O)[C@@H]2C[C@H](C(=O)NCCCCCC[N+](C)(C)C)[C@H](c3ccc(O)cc3)N2C1=O,1.08
10,N#Cc1ccc(NN2C(C(O)C3CCCCC3)C=CC3C(=O)N(c4ccccc4)C(=O)C32)cc1 (stereo unspecified),0.058
11,O=c1oc(-c2ccccc2)nc2cc(Br)ccc12,0.585
12,COC(=O)[C@@]1(Cc2ccc(OC)cc2)[C@H]2c3cc(C(=O)N(C)C)n(Cc4c(OC)[nH]cc(C)c4=O)c3C[C@H]2CN1C(=O)c1ccccc1,-0.144
13,CC(C)NC(=O)[C@@H]1c2ccccc2C(=O)N(Cc2ccccc2)[C@H]1c1ccc(CO)cc1,-1.54
14,O=C1C=CC(=O)[C@@H]2CC(COc3ccccc3)=C3[C@@H](CCc4ccccc4)OB(O)C[C@@H]3[C@H]12,0.411
15,C=CCC(OC(C)=O)[C@@H]1[C@@H](N(Cc2cccc3ccccc23)C(=O)c2cccc3ccccc23)c2cc(OCCCO)ccc2N1C(=O)c1ccc2ccccc2n1 (stereo partly specified),0.457
16,O=C1[C@]2(CO)C=C(Br)[C@@H](C[C@@H]2c2ccccc2)[C@@]12CO2,0.748

row,SMILES,composite z-score
1,COCC1=C2[C@@H](CCc3ccccc3)OB(O)C[C@@H]2[C@@H]2C(=O)N(Cc3ccccc3)C(=O)[C@@H]2C1,0.261
2,CCOC(=O)C1=CC[C@@H](c2ccccc2)N(S(=O)(=O)c2ccc(C)cc2)[C@H]1C(=O)OCC,-0.238
3,Cc1ccccc1C(O)C1C=CC2C(=O)N(C)C(=O)C2N1Nc1ccccc1 (stereo unspecified),-0.395
4,C=CCC(OC(C)=O)[C@@H]1[C@@H](N(Cc2ccc(-c3ccccc3)cc2)C(=O)Cc2ccc(OC)cc2)c2cc(OCCCO)ccc2N1C(=O)c1ccc2ccccc2n1 (stereo partly specified),0.221
5,CCN(CC)c1ccc(N2CC=CC34O[C@@H]5C=CCCOC(=O)C5[C@H]3C(=O)N(CCCCCO)[C@@H]4C2=O)cc1 (stereo partly specified),-0.0412
6,C[C@]1(C(=O)NCc2ccccc2)c2ccccc2C(=O)N(Cc2ccc(OC(F)(F)F)cc2)[C@H]1c1ccc(CO)cc1,-0.111
7,CC(=O)Nc1cc(Br)ccc1C(=O)O,-0.0658
8,COC(=O)C[C@H]1O[C@]2(C(=O)N(Cc3ccccc3)c3ccc(NC(C)=O)cc32)[C@@H](C)[C@@H]1[Si](C)(C)c1ccc(OC)cc1,0.68
9,COCCOC(=O)N1C(=O)[C@@]2(c3cc(C#CCC(C(=O)OC)C(=O)OC)ccc31)[C@H](C(=O)N1CCN(c3ncccn3)CC1)[C@H]1C(=O)O[C@H](c3ccccc3)[C@H](c3ccccc3)N1[C@@H]2c1ccc(OCCO)cc1,0.733
10,O=c1cccc(C=Cc2ccccc2)o1,-0.282
11,CCCCC(CC)C(O)C1C=CC2C(=O)N(c3ccccc3)C(=O)C2N1Nc1ccccc1 (stereo unspecified),-0.249
12,COc1ccc([Si](C)(C)[C@@H]2[C@@H](CC(=O)N(CCO)Cc3ccccc3)O[C@]3(C(=O)N(C)c4ccccc43)[C@H]2C)cc1,1.45
13,CC(C)C[C@@H]1NC(=O)[C@H]2C[C@@H](C(=O)NCCCCCNC(=O)CS)[C@@H](c3cccc(OCCO)c3)N2C1=O,1.35
14,O=C(OCCF)C1=CCC(c2cccc(Cl)c2)O1 (stereo unspecified),-0.217
15,O=C(O)[C@@]1(Cc2ccccc2)N=C(c2ccc(OCCCO)cc2)O[C@H]1c1ccccc1,0.194
